77 compounds from the supplement of paper PMC10670038 can be followed below.

Counter-ions that a name gives are not always drawn. ± gives the standard deviation of the averaged measurements. In all, about 2,000 compounds were measured (“relative cell viability vs DMSO, compound + 0.2 uM CuET”: median about 1, lowest 2% from about 0.25 on). The full list was thinned out, with the lowest values kept by preference.

The assay relates to TE10. In words: relative cell viability vs DMSO, compound + 0.2 uM CuET (fraction); TE10 is an esophageal squamous carcinoma line; higher = less cytotoxic. The following applies: 2 µM; co-treatment: CuET (bis(diethyldithiocarbamate)copper) 0.2 uM; 48 h. Here is the method:
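TE10 ESCC cells (1,000/well, 384-well plates) were treated with Selleck bioactive library compounds at 2 uM combined with 0.2 uM CuET (copper diethyldithiocarbamate) for 48 h. Viability was read by CellTiter-Glo and expressed relative to DMSO wells. Two technical replicates (A, B).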
Consider `CC(=O)Nc1ccccc1` [Acetanilide], for which the relative cell viability was 1.018 ± 0.0034.

Turning to `CC(C)(C)C(=O)Nc1ccc2c(c1)C(=O)C(=O)c1ccccc1-2`, the relative cell viability was 0.026 ± 0.0042.

For the compound `O=C1c2ccccc2C(=O)c2c1ccc(O)c2O` [Alizarin], the relative cell viability was found to be 1.1 ± 0.029.

Consider `COc1ccc(OC)c(C2C(C#N)=C(N)Oc3n[nH]c(-c4ccc5ccccc5c4)c32)c1` (configuration not stated), for which the relative cell viability was found to be 1.06 ± 0.048.

Take `CN(c1ccccc1CNc1nc(Nc2ccc3c(c2)CC(=O)N3)ncc1C(F)(F)F)S(C)(=O)=O`: the relative cell viability was found to be 0.709 ± 0.029.

For the compound `Nc1ccccc1NC(=O)c1ccc(CNC(=O)OCc2cccnc2)cc1` [Entinostat (MS-275)], the relative cell viability was found to be 0.321 ± 0.033.

Take `Cc1ccc(NC(=O)c2ccc(CN3CCN(C)CC3)cc2)cc1Nc1nccc(-c2cccnc2)n1` [Imatinib (STI571)]: the relative cell viability is 1.05 ± 0.1.

On to `Cc1ccc(NC(=O)c2ccc(CN3CCN(C)CC3)cc2)cc1Nc1nccc(-c2cccnc2)n1` [Imatinib Mesylate (STI571)], for which the relative cell viability came to 1.43 ± 0.12.

Consider `Nc1ccccc1NC(=O)c1ccc(CNc2nccc(-c3cccnc3)n2)cc1` [Mocetinostat (MGCD0103)], for which the relative cell viability worked out at 0.249 ± 0.039.

In the case of `O=C1Cc2c([nH]c3ccc(Br)cc23)-c2ncccc2N1` [1-Azakenpaullone], the relative cell viability amounted to 1.17 ± 0.11.

As for `Cc1ccc(-c2csc(NC(=O)c3ccccc3)n2)c(C)c1`, the relative cell viability is 1.22 ± 0.19.

`Cn1c(Nc2ccc(C(F)(F)F)cc2)nc2cc(Oc3ccnc(-c4ncc(C(F)(F)F)[nH]4)c3)ccc21`: the relative cell viability was determined as 0.847 ± 0.035.

Take `CCCc1nc(C)c2c(=O)nc(-c3cc(S(=O)(=O)N4CCN(CC)CC4)ccc3OCC)[nH]n12` [Vardenafil HCl Trihydrate]: the relative cell viability worked out at 1.1 ± 0.062.

Consider `O=C(c1ccc(F)cc1)N1CCCC(c2nc(-c3ccc(F)cc3)no2)C1` (configuration not stated), for which the relative cell viability was 1.12 ± 0.22.

Turning to `C=CC(=O)N1CC(=Cc2ccc([N+](=O)[O-])cc2)C(=O)C(=Cc2ccc([N+](=O)[O-])cc2)C1`, the relative cell viability is 0.126 ± 0.015.

Take `CN1C(C(=O)Nc2ccccn2)=C(O)c2ccccc2S1(=O)=O` [Piroxicam]: the relative cell viability stood at 1.02 ± 0.064.

`Nc1ccccc1NC(=O)c1cnccn1`: the relative cell viability is 1.16 ± 0.018.

Take `CC(C)Oc1ccc2c(=O)c(-c3ccccc3)coc2c1` [Ipriflavone (Osteofix)]: the relative cell viability worked out at 0.968 ± 0.056.

On to `CCC(=O)OCC(=O)[C@@]1(OC(=O)CC)[C@@H](C)C[C@H]2[C@@H]3CCC4=CC(=O)C=C[C@]4(C)[C@@]3(F)[C@@H](O)C[C@@]21C` [Betamethasone Dipropionate], for which the relative cell viability is 1.05 ± 0.052.

With `Cc1ccc(S(=O)(=O)C=CC#N)cc1`, the relative cell viability came out at 0.101 ± 0.0039.

For `CC(C)(C)c1ccc(S(=O)(=O)/C=C/C#N)cc1`, the relative cell viability turned out to be 0.107 ± 0.0014.

`Cc1cc(C)c(-c2csc(NC(=O)c3ccccc3)n2)c(C)c1`: the relative cell viability is 1.17 ± 0.069.

In the case of `O=C(NO)c1ccc(CC(=O)N(CCO)c2ccccc2)cc1`, the relative cell viability came out at 1.056 ± 0.0057.

For `O=C1NC(=NCc2cccs2)S/C1=C\c1ccc2ncccc2c1`, the relative cell viability worked out at 1.12 ± 0.078.

Take `CC(Oc1cc(-c2cnn(C3CCNCC3)c2)cnc1N)c1c(Cl)ccc(F)c1Cl` [(S)-crizotinib]: the relative cell viability came out at 1.12 ± 0.028.

For the compound `CC(C)(C)C(=O)OCOP(=O)(COCCn1cnc2c(N)ncnc21)OCOC(=O)C(C)(C)C` [Adefovir Dipivoxil], the relative cell viability turned out to be 1.02 ± 0.035.

For the compound `Cc1cc(Nc2cc(CN3CCOCC3)c3nc(C)c(Cc4ccc(Cl)cc4F)n3n2)n[nH]1`, the relative cell viability was 0.92 ± 0.046.

For the compound `O=C1C(c2c(O)[nH]c3ccccc23)=Nc2ccccc21` [Indirubin], the relative cell viability stood at 0.978 ± 0.15.

`CC(C)C[C@H](NC(=O)CNC(=O)c1cc(Cl)ccc1Cl)B1OC(=O)CC(CC(=O)O)(C(=O)O)O1` (some centres not stated): the relative cell viability was determined as 0.818 ± 0.048.

`O=C1N=C(O)NC1(c1ccccc1)c1ccccc1` [Phenytoin sodium]: the relative cell viability is 0.961 ± 0.045.

As to `CCN(CC)CCNC(=O)c1ccc(N)cc1` [Procainamide HCl], the relative cell viability is 0.957 ± 0.026.

`COc1ccc(Cn2ccc3ccc(C(=O)NO)cc32)cc1`: the relative cell viability amounted to 0.685 ± 0.085.

With `CCN(CC)Cc1ccc2cc(COC(=O)Nc3ccc(C(=O)NO)cc3)ccc2c1` [Givinostat (ITF2357)], the relative cell viability is 0.192 ± 0.018.

For the compound `C=CC(=O)N1CCN(C(=O)CNc2cc(I)c(Cl)cc2O)CC1` [K-Ras(G12C) inhibitor 12], the relative cell viability was 1.06 ± 0.13.

Regarding `C=CC(C)(C)c1cc(C=CC(=O)c2ccc(O)cc2)c(OC)cc1O` [Licochalcone A], the relative cell viability is 1.008 ± 0.0053.

For `CN1CC[C@@H](c2c(O)cc(O)c3c(=O)cc(-c4ccccc4Cl)oc23)[C@@H]1CO`, the relative cell viability worked out at 0.7 ± 0.044.

Turning to `CNC(=O)c1c(F)cccc1Nc1nc(Nc2cc3c(cc2OC)CCN3C(=O)CN(C)C)nc2[nH]ccc12`, the relative cell viability amounted to 1.06 ± 0.1.

`CC1(C)O[C@@H]2C[C@H]3[C@@H]4CCC5=CC(=O)CC[C@]5(C)[C@@]4(F)[C@@H](O)C[C@]3(C)[C@]2(C(=O)CCl)O1` [Halcinonide]: the relative cell viability is 0.905 ± 0.0084.

For the compound `NC(=O)c1ccc(-c2nc(-c3ccc4c(c3)OCCO4)c(-c3ccccn3)[nH]2)cc1`, the relative cell viability is 0.996 ± 0.12.

Take `CC(C)N(CCC(=O)c1ccc2ccccc2c1)Cc1ccccc1`: the relative cell viability was determined as 0.1814 ± 0.0002.

In the case of `C/C(=C\C(=O)Nc1ccccc1C(=O)O)c1ccc2ccccc2c1`, the relative cell viability stood at 1.14 ± 0.058.

Regarding `CC(COc1ccccc1)N(CCCl)Cc1ccccc1` (configuration not stated) [Phenoxybenzamine HCl], the relative cell viability turned out to be 1.07 ± 0.07.

Regarding `Cn1cc(-c2ccc3c(c2)CCN3C(=O)Cc2cccc(C(F)(F)F)c2)c2c(N)ncnc21`, the relative cell viability was found to be 0.897 ± 0.087.

As for `CN(C)CCN1C(=O)c2cccc3cc(N)cc(c23)C1=O` [Amonafide], the relative cell viability came out at 1.042 ± 0.0065.

`COc1ccc(C2=NC(c3ccc(Cl)cc3)C(c3ccc(Cl)cc3)N2C(=O)N2CCNC(=O)C2)c(OC(C)C)c1` (configuration not stated) [Nutlin-3a]: the relative cell viability amounted to 1.149 ± 0.0057.

As for `COc1ccc(C2=NC(c3ccc(Cl)cc3)C(c3ccc(Cl)cc3)N2C(=O)N2CCNC(=O)C2)c(OC(C)C)c1` (configuration not stated) [Nutlin-3b], the relative cell viability was 1.17 ± 0.094.

Regarding `O=C(Oc1cc(S(=O)(=O)c2ccccc2)ccc1[N+](=O)[O-])c1ccc(Cl)cc1`, the relative cell viability worked out at 1.04 ± 0.07.

Consider `COc1ccc(-c2ccc3ncc4c(c3c2)n(-c2ccc(N3CCNCC3)c(C(F)(F)F)c2)c(=O)n4C)cn1`, for which the relative cell viability worked out at 0.104 ± 0.0046.

Consider `COc1cc(-c2cc(-c3ccc(N4CCNCC4)cc3)cnc2C)cc(OC)c1OC`, for which the relative cell viability was found to be 0.87 ± 0.053.

`Nc1ccc(-c2ccc3ncc4ccc(=O)n(-c5cccc(C(F)(F)F)c5)c4c3c2)cn1` [Torin 2]: the relative cell viability was found to be 0.569 ± 0.16.

Consider `Cc1c(NC(=O)c2ccc(C(C)(C)C)cc2)cccc1-c1cn(C)c(=O)c(Nc2ccc(C(=O)N3CCOCC3)cc2)n1`, for which the relative cell viability was determined as 1.04 ± 0.046.

With `Cc1ccccc1C(=O)Nc1ccc(C(=O)N2CCCC(O)c3cc(Cl)ccc32)c(C)c1` (configuration not stated) [Tolvaptan], the relative cell viability is 1.05 ± 0.075.

`CNCc1ccc(-c2[nH]c3cc(F)cc4c3c2CCNC4=O)cc1`: the relative cell viability was 1.3 ± 0.098.

For the compound `C=C(C)[C@@H]1CC[C@]2(C(=O)O)CC[C@]3(C)[C@H](CC[C@@H]4[C@@]5(C)CC[C@H](O)C(C)(C)[C@@H]5CC[C@]43C)[C@@H]12` [Betulinic acid], the relative cell viability was determined as 0.945 ± 0.13.

On to `CS(=O)(=O)Nc1ccc([N+](=O)[O-])cc1Oc1ccccc1` [Nimesulide], for which the relative cell viability is 1.08 ± 0.044.

With `O=[N+]([O-])c1ccc2c(c1)S(=O)(=O)C=C2` [Stattic], the relative cell viability is 0.204 ± 0.018.

As for `CC(C)=CCCC(C)(OC1OC(COC2OCC(O)C(O)C2O)C(O)C(O)C1O)C1CCC2(C)C1C(O)CC1C3(C)CCC(OC4OC(CO)C(O)C(O)C4O)C(C)(C)C3CCC12C` (configuration not stated) [Gynostemma Extract], the relative cell viability stood at 1.04 ± 0.076.

Turning to `COC(=O)CCSCc1ccc(-c2onc(C)c2NC(=O)OC(C)c2ccccc2Cl)cc1` (configuration not stated), the relative cell viability worked out at 0.919 ± 0.024.

In the case of `CCCCN1CCCCC1C(=O)Nc1c(C)cccc1C` (configuration not stated) [Bupivacaine HCl], the relative cell viability stood at 1.03 ± 0.16.

With `CCN=C1N[C@@H]2[C@@H](O)[C@H](O)[C@@H](CO)O[C@@H]2S1` [Thiamet G], the relative cell viability came out at 1.16 ± 0.065.

With `COc1cc(C(=O)NS(=O)(=O)c2ccccc2C)ccc1Cc1cn(C)c2ccc(NC(=O)OC3CCCC3)cc12` [Zafirlukast], the relative cell viability came to 1.08 ± 0.019.

For `CN1CCc2c(c3ccccc3n2Cc2ccc(C(=O)NO)cc2)C1` [Tubastatin A HCl], the relative cell viability is 0.979 ± 0.011.

Regarding `Cn1cc(CNCC2CCN(c3ncc(C(=O)NO)cn3)CC2)c2ccccc21`, the relative cell viability was found to be 0.171 ± 0.017.

In the case of `CN1CCc2c(c3ccccc3n2Cc2ccc(C(=O)NO)cc2)C1` [Tubastatin A], the relative cell viability is 1.375 ± 0.0024.

In the case of `CCCCCCCCCCCCCCCC(=O)OCC(O)C1OC(=O)C(O)=C1O` [L-Ascorbyl 6-palmitate], the relative cell viability stood at 1.02 ± 0.04.

As to `C[C@@H]1[C@H](O)[C@@H](C)/C=C/C=C/C=C/C=C/C=C/C=C/C=C/[C@H](O[C@@H]2O[C@H](C)[C@@H](O)[C@H](N)[C@@H]2O)C[C@@H]2O[C@](O)(C[C@@H](O)C[C@@H](O)[C@H](O)CC[C@@H](O)C[C@@H](O)CC(=O)O[C@H]1C)C[C@H](O)[C@H]2C(=O)O` [Amphotericin B], the relative cell viability turned out to be 1.13 ± 0.11.

As to `COc1c/c(=C2\C=c3ccccc3=N2)[nH]/c1=C\c1[nH]c(C)cc1C` [Obatoclax Mesylate (GX15-070)], the relative cell viability turned out to be 0.354 ± 0.035.

In the case of `Brc1ccc(C2CN3CCSC3=N2)cc1` (single isomer, unassigned; (-)) [(-)-p-Bromotetramisole Oxalate], the relative cell viability turned out to be 1.33 ± 0.11.

For the compound `Cc1cc(=O)oc2c(C=O)c(O)ccc12`, the relative cell viability was determined as 1.24 ± 0.086.

Regarding `O=C(O)CCNC(=O)c1ccccc1` [Betamipron], the relative cell viability amounted to 1.014 ± 0.0048.

In the case of `CN(NC(=O)CC(=O)NN(C)C(=S)c1ccccc1)C(=S)c1ccccc1` [Elesclomol (STA-4783)], the relative cell viability was found to be 0.0573 ± 0.0087.

For `O=C(O)c1ccccc1` [Benzoic Acid], the relative cell viability was found to be 1.1 ± 0.072.

On to `O=C(Nc1ccc2c(O)cc(S(=O)(=O)O)cc2c1)Nc1ccc2c(O)cc(S(=O)(=O)O)cc2c1`, for which the relative cell viability came to 1.04 ± 0.058.

With `COc1ccc(Oc2cc(C)c(-c3csc(NC(=O)c4ccncc4)n3)c(C)c2)cc1`, the relative cell viability came to 0.89 ± 0.15.

Turning to `O=C(/C=C/c1ccc(O)c(O)c1)O[C@@H]1C[C@](O)(C(=O)O)C[C@@H](O)[C@H]1O` [Chlorogenic Acid], the relative cell viability is 1.1 ± 0.11.

As for `CC1(C)S[C@@H]2[C@H](NC(=O)[C@H](N)c3ccc(O)cc3)C(=O)N2[C@H]1C(=O)O` [Amoxicillin Sodium], the relative cell viability is 1.06 ± 0.069.

Turning to `CC1(C)S[C@@H]2[C@H](NC(=O)[C@H](N)c3ccc(O)cc3)C(=O)N2[C@H]1C(=O)O` [Amoxicillin], the relative cell viability is 0.42 ± 0.49.
